# Results from PubChem BioAssay (NCI).
# The panel holds about 83,000 compounds, 20% with a hit somewhere; the sample as a whole holds those more often.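 The test compound was applied at a single concentration to cells in 96-well plates for 48 hours, and percent growth was recorded.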 A number with no mark means an inactive call. The source made the active and inactive calls. The calls were made as follows: active = growth percent below 10; inactive = the rest.
# Tests used:
# Assay in all cases: NCI-60 one-dose screen, 48 h (100 = growth as untreated, 0 = no growth, -100 = all killed)
# Details in all cases: 10 µM
# NCI-H23 lung = tested on: NCI-H23 lung
# NCI-H226 lung = tested on: NCI-H226 lung
# NCI-H322M lung = tested on: NCI-H322M lung
# NCI-H460 lung = tested on: NCI-H460 lung
# 786-0 renal = tested on: 786-0 renal
# COLO 205 colon = tested on: COLO 205 colon
# NCI-H522 lung = tested on: NCI-H522 lung
# A549/ATCC NSCLC = tested on: A549/ATCC NSCLC
# HOP-62 NSCLC = tested on: HOP-62 NSCLC
# HOP-92 NSCLC = tested on: HOP-92 NSCLC
Compound,growth (NCI-H23 lung),growth (NCI-H226 lung),growth (NCI-H322M lung) [%],growth (NCI-H460 lung),growth (786-0 renal),growth (COLO 205 colon),growth (NCI-H522 lung),growth (A549/ATCC NSCLC),growth (HOP-62 NSCLC),growth (HOP-92 NSCLC)
CCCCC/C=C/C/C=C/CCCCCCCC1=NC(C)(C)CN1C(C)C,20.7%,86.5%,108,-32.3% (active),62.4%,-87.2% (active),,,,
C[C@]12CC[C@@H]3c4ccc(OS(=O)(=O)O)cc4CC[C@H]3[C@@H]1CC[C@@H]2NS(=O)(=O)c1ccc(-c2ccccc2)cc1,61.5%,68.4%,86.9,43.3%,69.6%,47.4%,44.4%,36.3%,,
CC1(C)N=C(N)N=C(N)N1c1cccc(C#N)c1,75.2%,67.9%,64.6,22.3%,35.8%,66.8%,65.6%,29.4%,,
CC(=O)OC1C=CC(OC(C)=O)O1 (configuration not stated),89.4%,80%,101,96.5%,94.6%,97.1%,79.2%,103%,,
CC(C)(C)c1ccc(S(=O)(=O)N[C@H]2CC[C@H]3[C@@H]4CCc5cc(OS(=O)(=O)O)ccc5[C@H]4CC[C@]23C)cc1,56.8%,52.4%,61,26.2%,50%,13.8%,,31.6%,,
IC(I)I,102%,100%,102,109%,101%,,119%,102%,,
O=C1/C=C/[C@@H](O)[C@@H]2C[C@@H](O)C[C@H]2/C=C/CCC[C@H](CCc2ccc(NC(=S)Nc3ccc4c(c3)C(=O)OC43c4ccc(O)cc4Oc4cc(O)ccc43)cc2)O1,4.65% (active),17.4%,,15.4%,,,-31% (active),17.3%,25%,-4.85% (active)
CC(=O)N[C@H](C(=O)N[C@@H](CCCNC(=N)N)C(=O)N[C@@H](CCCCN)C(=O)N[C@@H](CCCNC(=N)N)C(=O)N[C@]1(C)CCCCCC/C=C\CCC[C@@](C)(C(=O)N[C@@H](CCCNC(=N)N)C(=O)N[C@@H](CCC(=O)O)C(=O)N[C@@H](CC(C)C)C(=O)N[C@H](C(=O)N[C@@H](CCC(=O)O)C(N)=O)C(C)C)NC(=O)[C@H](CCC(N)=O)NC(=O)[C@H](CC(C)C)NC(=O)[C@H](CC(C)C)NC(=O)[C@H](CCCNC(=N)N)NC(=O)[C@H](CCCNC(=N)N)NC(=O)[C@H](CC(C)C)NC1=O)C(C)C,1.83% (active),9.55% (active),,-9.29% (active),-51.4% (active),-29.5% (active),28.7%,12.4%,-31.5% (active),-63.6% (active)
CC(C)(C)OC(=O)CN1CCc2c(sc3ncnc(N/N=C/c4ccccc4Br)c23)C1,80.2%,83.4%,,70.9%,77%,,53.4%,77.6%,89%,73.7%
COc1ccc(/C(C#N)=C/c2cccc(OC)c2OC)cc1,80%,89%,,108%,93.8%,,58.8%,67.5%,88%,86.4%
CC(C)(C)c1ccc(S(=O)(=O)Oc2ccc(NC(=O)C3CCCCC3)cc2)cc1,23%,45.4%,,44.2%,55.4%,32.4%,25.4%,41.5%,88.7%,39.6%
Cc1nn(-c2ccccc2)c2nc(Cl)c(C=O)c(-c3ccccc3)c12,80.6%,93.3%,,94%,94.5%,121%,106%,78.3%,115%,65.7%
CCCCCCCCCCOC(c1ccccc1)c1ccccc1,83%,85.5%,,101%,98%,,75.8%,83.6%,87.8%,103%
OCC1OC(n2ccc3c(NO)ncnc32)C(O)C1O (configuration not stated),-56.3% (active),-10.3% (active),,-27.7% (active),-7.13% (active),-91.1% (active),-30.1% (active),-10.9% (active),-21.6% (active),-16.3% (active)
CCOC(=O)C1=CSC2=NC3=C(CCC/C3=C\c3ccc(Cl)cc3)C(c3ccc(Cl)cc3)N12 (configuration not stated),83.8%,92.2%,,102%,101%,,93.5%,96.5%,115%,96.2%
S=C(NCc1ccccc1)NCc1ccccc1,95%,97.8%,,103%,96.6%,107%,82.4%,86.1%,94.2%,99.3%
COc1ccc(-c2cc(-c3ccc(Cl)cc3)nc(SCCCC(=O)NO)n2)cc1,0.964% (active),-2.21% (active),,0.515% (active),3.69% (active),2.04% (active),-12.1% (active),5.47% (active),5.55% (active),1.25% (active)
CCOC(=O)c1cc(C(=O)c2cc(OC)c(OC)c(OC)c2)n2nc(C)ccc12,39.2%,79.5%,,9.56% (active),54.4%,-39.4% (active),3.82% (active),26.8%,51.2%,50.1%
CN(C)CCCOc1ccc(OCCCN(C)C)c2c1C(=O)c1ccccc1C2=O,-19.6% (active),-5.49% (active),,0.0676% (active),16.6%,,-48.5% (active),3.96% (active),-1.4% (active),-0.93% (active)
NC(=O)c1cccc(-n2ccc3cc(NC(=O)Nc4ccc(Cl)c(C(F)(F)F)c4)ccc32)n1,82.2%,66.2%,,68%,49.1%,,64.7%,68.2%,86.5%,97.6%
Cc1[nH]c2ccccc2c1/C=N/Nc1ncnc2sc3c(c12)CCN(CC(=O)OC(C)(C)C)C3,91.6%,98%,,98.3%,47.1%,63.4%,58.4%,65%,92.4%,61.2%
Cc1ccc(C(=O)/C=C/c2ccccc2)s1,109%,93.8%,,108%,86.7%,134%,93.5%,101%,120%,144%
O=C(Nc1cc(Cl)cc2c1-c1ccc(Cl)cc1C2O)C(Cl)Cl (configuration not stated),79.5%,55%,,35.9%,98.4%,94.2%,84.2%,74.5%,83.3%,77.1%
O=C(CSc1nccc(Nc2cccc3ccccc23)n1)c1ccc(Cl)cc1,79.6%,84.8%,,99.5%,102%,,81.9%,87.7%,81.9%,82.5%
c1ccc2c(c1)Cc1ccccc1N2CCN1CCCCC1,90%,103%,,107%,95.3%,,75.2%,89.9%,84.1%,85.8%
O=C1/C=C/[C@@H](O)[C@@H]2C[C@@H](O)C[C@H]2/C=C/CCC[C@@H](C(F)(F)F)O1,81.4%,59.9%,,104%,92.6%,,88%,99.3%,99.3%,99.4%
Cc1cc(=O)n2nnc3cc(C(F)(F)F)ccc3n12,101%,115%,,114%,104%,,97.4%,105%,117%,93.9%
O=C(CSc1nnc(-c2ccc(Cl)cc2)o1)Nc1ccc(C(=O)/C=C/c2ccc(Cl)cc2)cc1,87.7%,93.3%,,98.2%,99.9%,117%,86.8%,95.6%,95.8%,106%
O=C(CCNC(=O)c1nc(-c2ccccc2)n(-c2ccc(Cl)cc2)n1)NO,101%,96.7%,,104%,96.2%,94.8%,82.4%,88.6%,83.7%,108%
Cc1cc(Br)nnc1Br,106%,87.2%,,117%,104%,,110%,109%,91.8%,128%
